Assay outcomes (PubChem)
hNpr1 antagonist: blocks ANP-stimulated signaling of human Npr1 receptor; P16066; Potency, µM (highest dose often 46.3 µM), usual class: inhibitors; hit rate 1.6% among 76,000; AID 1347048; HEK293 hNpr1 GloSensor cGMP, ANP-stimulated luminescence; calls by dose curve; note: nearly all actives have a fitted effect of over 60% in size
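Compound pre-incubated 30 min at room temperature on GloSensor-loaded HEK293 cells stably carrying hNpr1 and the pGS-40F cGMP biosensor. Stimulation uses hNppA at 0.1 nM final; luminescence is taken at baseline and 20 min post-agonist.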
NIH3T3 tox: cytotoxic compounds in NIH 3T3 cells; hit rate 4.3% among 94,000; Potency, µM (series often up to 96.7 µM), usual class: inhibitors; AID 1345082; NIH 3T3 viability, CellTiter-Glo ATP luminescence, 48-72 h; note: nearly all actives have a fitted effect of over 55% in size
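First NIH 3T3 cells are plated at 400 cells/well; next compound is pinned in; then plates incubate 48 or 72 hr at 37 °C; finally CellTiter-Glo is added and luminescence read after 10 min.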
HEK293 tox: cytotoxic compounds in HEK 293 cells; hit rate 6.6% among 94,000; HEK 293 viability, ATP luminescence (CellTiter-Glo), 48-72 h; Potency, µM (titrated, usually from 115 µM), hits mostly inhibitors; note: nearly all actives have a fitted effect of over 60% in size
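qHTS cytotoxicity; HEK 293, 250 cells/well; compound pinned; 48 or 72 hr, 37 degree Celsius, 5% CO2, 95% humidity; CellTiter-Glo, 10 min RT; luminescence (ATP).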
FLuc inh: blocks purified firefly luciferase enzyme activity | AID 1347043 | hit rate 2.5% among 76,000 | purified P. pyralis luciferase, luminescence, biochemical | Potency, µM (series often up to 115 µM), hits mostly inhibitors; note: nearly all actives have a fitted effect of over 65% in size
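FLuc 10nM, D-luciferin 10uM, ATP 10uM, Mg acetate 10mM, Tris acetate pH 7.5, Tween/BSA; cpd qHTS; enzyme added last; CCD luminescence.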
GPT2 inhibitor: inhibitors of human GPT2 alanine aminotransferase; Q8TD30; Recombinant GPT2, coupled pyruvate oxidase/HRP Amplex Red fluorescence; Potency, µM (titrated, usually from 57.7 µM), hits mostly inhibitors; hit rate 0.25% among 100,000; note: nearly all actives have a fitted effect of over 60% in size
Target sequence (Q8TD30 whole entry, looked up): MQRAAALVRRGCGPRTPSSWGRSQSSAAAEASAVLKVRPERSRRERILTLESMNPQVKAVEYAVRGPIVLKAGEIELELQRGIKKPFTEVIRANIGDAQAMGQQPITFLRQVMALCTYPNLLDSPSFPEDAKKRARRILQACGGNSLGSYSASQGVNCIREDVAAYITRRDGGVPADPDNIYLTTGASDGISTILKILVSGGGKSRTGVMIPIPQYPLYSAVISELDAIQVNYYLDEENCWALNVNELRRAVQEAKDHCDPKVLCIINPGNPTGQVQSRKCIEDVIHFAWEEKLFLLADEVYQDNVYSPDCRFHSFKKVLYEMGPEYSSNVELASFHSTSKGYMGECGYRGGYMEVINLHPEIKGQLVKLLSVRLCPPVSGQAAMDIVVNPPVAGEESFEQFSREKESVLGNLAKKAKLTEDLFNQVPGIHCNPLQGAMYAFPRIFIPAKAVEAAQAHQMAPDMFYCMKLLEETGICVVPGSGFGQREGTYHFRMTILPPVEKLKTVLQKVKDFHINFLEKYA
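Fluorescence read-out: pyruvate from GPT2 turnover coupled to pyruvate oxidase, HRP and Amplex Red (0.2mM ThPP, 0.2U/mL PO and HRP, 50uM Amplex final). Substrates 250uM a-KG, 2mM L-alanine; enzyme 10ng/uL; 30 min RT.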
Npr1 antag conf: hNpr1 antagonism, confirmation assay; HEK293 hNpr1 cGMP GloSensor luminescence, ANP-stimulated; Potency, µM (series often up to 57.6 µM), hits mostly inhibitors; hit rate 76% among 1,400; shares compounds with hNpr1 antagonist; calls by dose curve; note: nearly all actives have a fitted effect of over 70% in size
NPR2 antag: hNpr2 antagonism, selectivity versus Npr1 | shares compounds with hNpr1 antagonist | HEK293 hNpr2 GloSensor cGMP luminescence, CNP-stimulated | Potency, µM (doses to about 57.6 µM), most hits filed as inhibitors | hit rate 67% among 1,400 | AID 1347046; calls by dose curve; note: nearly all actives have a fitted effect of over 70% in size
FLuc counter: inhibits firefly luciferase, false Npr1 antagonist flag | shares compounds with hNpr1 antagonist | purified FLuc enzyme, luminescence, Km substrate | Potency, µM (doses to about 57.6 µM), usual class: inhibitors | hit rate 0.7% among 1,400
GloSensor cGMP: counter-screen for Npr1 antagonists: GloSensor control cell line | shares compounds with hNpr1 antagonist | hit rate 69% among 1,400 | AID 1347051 | HEK293 GloSensor cGMP, SNP-stimulated, luminescence | Potency, µM (titrated, usually from 57.6 µM), hits mostly inhibitors; calls by dose curve; note: nearly all actives have a fitted effect of over 70% in size
Numbers stand for hits; 0 = inactive; ? = inconclusive; - = no result given; [ ] = another dose, or the depositor's remark. This is a sample that favours compounds with a hit; in the whole collection about 10% have one here. Unless noted, calls come from the whole dose curve; as a rule, active = well fitted curve in the direction sought with a large enough effect; inconclusive = small, poorly fitted or top-dose-only effect, or another doubt; inactive = no such curve, though single readings can be large; an effect the other way counts as inactive or inconclusive.

SMILES | hNpr1 antagonist | NIH3T3 tox | HEK293 tox | FLuc inh | GPT2 inhibitor | Npr1 antag conf | NPR2 antag | FLuc counter | GloSensor cGMP
CCOC(=O)c1ccc(NC(=O)N2Cc3[nH]cnc3C[C@H]2c2nc(-c3cccc(C)c3)no2)cc1 | 0 | ? | ? | ? | 0 | - | - | - | -
COC(=O)N1CCc2nc(C3CC3)nc(-c3ccc(O)cc3)c2CC1 | - | 0 | 0 | - | 0 | - | - | - | -
COc1ccc([C@@H]2CN(c3nnnn3-c3ccccc3)C[C@H]2NC(C)=O)cc1 | ? | 0 | 0 | 0 | 0 | ? | ? | 0 | 0
C=CCOC(=O)C1=C(C)N=C2SC=C(CC(=O)N3CCCC3)N2C1c1ccccc1Cl (centres undefined) | 13µM | 0 | ? | 0 | 0 | 24µM | 24µM | 0 | ?
COc1ccc(C(=O)N2CCC3(CC2)C(OC)C(=O)N3c2cccc(F)c2)c(OC)c1 (centres undefined) | 0 | 0 | ? | 0 | 0 | - | - | - | -
O=C(Nc1ccc(Oc2ccccc2)cc1)O[C@@H]1CO[C@H]2[C@@H]1OC[C@@H]2NS(=O)(=O)c1ccc2ccccc2c1 | ? | ? | ? | 0 | 0 | 17µM | 15µM | 0 | 11µM
COc1ncccc1CN1CCC2(CC1)OC(=O)N(Cc1ccc(O)cc1)C2(C)c1ccccc1 (centres undefined) | 0 | ? | ? | 0 | 0 | 0 | ? | 0 | 0
Cc1ccc(C(=O)N2CCC3(CC2)N=C(c2ccc(Br)cc2)NO3)cc1 | 16µM | 0 | ? | 0 | 0 | 22µM | 19µM | 0 | 19µM
Cc1cc(C)c(CNC(=O)c2cc(-c3ccc(CN(C)C)cc3)cc3ncn(C)c23)c(=O)[nH]1 | 0 | ? | 0 | ? | 0 | - | - | - | -
COC(=O)c1cccc(NC(=S)N[C@@H]2C=C[C@@H](c3c(C)nn(-c4ccccc4[N+](=O)[O-])c3C)C2)c1 | 13µM | 40µM | 40µM | 0 | 0 | 19µM | ? | 0 | 24µM
COc1ccc(-c2cc(N3CCN(C(=O)c4ccc(OC)cc4OC)CC3)n[nH]2)cc1 | ? | ? | ? | 0 | 0 | 27µM | 22µM | 0 | 22µM
Cc1noc(C)c1-c1cc2c(cc(C)n2C)c(NCc2ccncc2)n1 | 0 | ? | ? | 0 | 0 | - | - | - | -
Cc1ccccc1Oc1ncccc1CNC(=O)c1ccc2c(c1)OCO2 | 0 | ? | 0 | 0 | 0[11.5 µM] | - | - | - | -
O=C(Nc1ccccc1)N[C@H]1CO[C@H]2[C@@H]1OC[C@@H]2n1cc(CC2CCCCC2)nn1 | 0 | ? | 0 | 0 | 0 | - | - | - | -
COC(=O)[C@@H]1Cc2ncn(Cc3ccc(Cl)cc3)c2CN1C(=O)c1cccs1 | 0 | ? | 0 | 0 | 0 | 0 | 0 | 0 | 0
COc1cc(CNC(=O)c2ccc3c(c2)N(C(=O)c2ccc(F)cc2)CC3)cc(OC)c1 | ? | ? | ? | 0 | 0 | 22µM | 24µM | 0 | 22µM
COc1ccc2[nH]c3c(c2c1)CCNC31CCN(C(=O)c2sccc2C)CC1 | ? | 0 | ? | 0 | 0 | - | - | - | -
CCc1noc(CC2CCOC3(CCN(S(=O)(=O)c4ccccc4Cl)CC3)C2)n1 (centres undefined) | ? | 0 | ? | 0 | 0 | 21.7µM | 21.7µM | 0 | 17.2µM
COc1cccc(-c2noc(CC3CCN(C(=O)c4ccccc4C)CC3)n2)c1 | 13µM | ? | ? | 0 | 0 | 12µM | 17µM | 0 | 12µM
COc1ccc(-c2noc(CC3CCN(C(=O)c4ccc5c(c4)OCO5)CC3)n2)cc1 | 2.8µM | ? | ? | 0 | 0 | 5.4µM | 6.1µM | 0 | 4.8µM
COc1ccc(-c2cc(N3CCCN(C(=O)c4ccc(F)c(Cl)c4)CC3)n[nH]2)cc1 | ? | ? | ? | 0 | 0 | 17µM | 14µM | 0 | 0
O=C(NCc1cccc(Cl)c1)C1CCCN(c2ccnc3ccnn23)C1 (centres undefined) | - | ? | ? | - | 0 | - | - | - | -
CCCCNC(=O)c1cccc(-c2cc(N3CCN(C)CC3)nc(N)n2)c1 | ? | 0 | ? | 0 | 0 | ? | 0 | 0 | ?
O=C(NCc1cccs1)c1cc(-c2ccc(Cl)cc2Cl)c2nncn2n1 | - | ? | ? | - | 0 | - | - | - | -
CNC(=O)C1CCN(Cc2ccccc2-c2ccccc2F)CC1 | - | ? | 0 | - | 0 | - | - | - | -
SMILES | hNpr1 antagonist | NIH3T3 tox | HEK293 tox | FLuc inh | GPT2 inhibitor | Npr1 antag conf | NPR2 antag | FLuc counter | GloSensor cGMP
Cc1ccc(S(=O)(=O)N2CCC(n3cnnc3-c3ccccc3)CC2)cc1C | 0 | ? | ? | 0 | 0 | ? | ? | 0 | 0
CCOC(=O)c1ccc(NC(=O)Cn2c(N(C)Cc3ccccc3)nc(C)cc2=O)cc1 | 14µM | ? | 40µM | 0 | 0 | 22µM | 22µM | 0 | 22µM
COc1ccc(CN2C[C@@H]3C(=O)N(Cc4ccc5c(c4)OCO5)C(=O)[C@@H]3C2)cc1OC | 14.1µM | 0 | ? | 0 | 0 | 17.2µM | 19.3µM | 0 | 12.2µM
OC(c1cccc(C(F)(F)F)c1)c1nc(Nc2ccc3c(c2)OCO3)n[nH]1 (centres undefined) | ? | ? | ? | 0 | 0 | ? | ? | 0 | ?
COCCN1CCN(Cc2ccc(-c3n[nH]c4c3C(=O)c3c(NC(=O)NN5CCOCC5)cccc3-4)cc2)CC1 | - | - | - | - | 0 | - | - | - | -
COc1ccc(-c2cc(N3CCCN(C(=O)c4cccc(Br)c4)CC3)n[nH]2)cc1 | ? | ? | ? | 0 | 0 | ? | 14µM | 0 | 0
Cc1ccc(CNC(=O)c2ccc3c(c2)CN(Cc2ccncc2F)CCO3)cc1 | ? | ? | ? | 0 | 0 | - | - | - | -
Clc1ccc2nc(N3CCC(NCCc4cccnc4)CC3)sc2c1 | 13µM | 18µM | 14µM | 0 | 0 | 24µM | 24µM | 0 | 22µM
Cc1ccc(C(=O)N2CCC3(CC2)CC(N(Cc2ccccc2)C2CC2)CCO3)cc1F (centres undefined) | 11µM | ? | 45µM | 0 | 0 | 24µM | ? | 0 | 27µM
COCCCNC(=O)c1nc2cccnc2n(CCc2ccccc2)c1=O | - | 0 | 0 | - | 0 | - | - | - | -
CC(C)(C)C(=O)N[C@H]1C[C@@H](Cc2cc(CN3CCN(c4ccccc4)CC3)on2)C1(C)C | 11.2µM | 0 | ? | 0 | 0 | 19.3µM | 17.2µM | 0 | 12.2µM
COc1ccc(C2(C(=O)NC3CCCc4c3[nH]c3ccccc43)CCOCC2)cc1 (centres undefined) | ? | 40µM | ? | 0 | 0 | 22µM | 15µM | 0 | 0
